Data: PubChem BioAssay (EPA / NIEHS)
Calls of active or inactive are those of the source. Rule for the calls: active = hit-call score of the fitted dose curve at least 0.9, where 1 is the maximum; inactive = score below 0.9.

How the values were obtained:
[1] = read-out: Macrophage colony-stimulating factor (MCSF), CSF1 (gene 1435); assay: BSK_hDFCGF_MCSF: BioMAP Diversity Plus: hDFCGF Assay for Macrophage colony-stimulating factor (MCSF) Biomarker Activity (AID 2283060); details: primary human foreskin fibroblasts; actives raise or lower the signal
Outline: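 Human foreskin fibroblast primary cultures; M-CSF measured by ELISA 24 hours after chemical dosing. Bidirectional fitting relative to DMSO, with overt cytotoxicity tracked by parallel SRB total-protein staining (0.1% SRB, 10% TCA fixation, 560 nm).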

[2] = BSK_hDFCGF_SRB: Viability Assessment in the BioMAP Diversity Plus: hDFCGF Assay (AID 2283061); details: primary human foreskin fibroblasts;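 note: cells exposed to compound for 24 h before the read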
Outline: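 Human foreskin fibroblasts in 96-well plates were treated 24 h. Total protein was measured by 0.1% SRB staining after 10% TCA fixation, read at 560 nm. Data were fitted bidirectionally against DMSO.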

[3] = read-out: TIMP metallopeptidase inhibitor 1 (TIMP1), TIMP1 (gene 7076); assay: BSK_hDFCGF_TIMP1: BioMAP Diversity Plus: hDFCGF Assay for TIMP metallopeptidase inhibitor 1 (TIMP1) Biomarker Activity (AID 2283062); details: primary human foreskin fibroblasts; actives raise or lower the signal
Outline: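 Human foreskin fibroblast primary cultures dosed for 24 h; secreted/surface TIMP-1 quantified by ELISA. Bidirectional curve fitting against DMSO baseline; cytotoxicity tracked in parallel cultures by SRB total-protein staining.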

[4] = read-out: Matrix Metallopeptidase 1 (MMP1), MMP1 (gene 4312); assay: BSK_hDFCGF_MMP1: BioMAP Diversity Plus: hDFCGF Assay for Matrix Metallopeptidase 1 (MMP1) Biomarker Activity (AID 2283064); details: primary human foreskin fibroblasts; actives raise or lower the signal
Outline: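 ELISA read-out of MMP1 from human foreskin fibroblasts (primary skin cells), 24 h post-dose. Gain or loss of signal was fitted bidirectionally versus DMSO negative control; cytotoxicity was checked by SRB in parallel cultures.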

[5] = read-out: Vascular cell adhesion molecule 1 (VCAM1), VCAM1 (gene 7412); assay: BSK_hDFCGF_VCAM1: BioMAP Diversity Plus: hDFCGF Assay for Vascular cell adhesion molecule 1 (VCAM1) Biomarker Activity (AID 2283065); details: primary human foreskin fibroblasts; actives raise or lower the signal;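 for AC50: VCAM-1 protein level quantified by ELISA after 24 h chemical exposure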
Outline: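 Human foreskin fibroblast primary cells dosed with chemical, VCAM-1 measured by ELISA at 24 h. Bidirectional curve fitting relative to DMSO as negative control/baseline.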

[6] = read-out: Plasminogen activator inhibitor-1 (PAI1), SERPINE1 (gene 5054); assay: BSK_hDFCGF_PAI1: BioMAP Diversity Plus: hDFCGF Assay for Plasminogen activator inhibitor-1 (PAI1) Biomarker Activity (AID 2283066); details: primary human foreskin fibroblasts; actives raise or lower the signal
Outline: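 ELISA readout of PAI-1 from primary human skin fibroblast cultures, 24 h after compound addition. Gain or loss of signal was fitted bidirectionally against DMSO baseline.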

[7] = read-out: Intercellular Adhesion Molecule 1 (ICAM1), ICAM1 (gene 3383); assay: BSK_KF3CT_ICAM1: BioMAP Diversity Plus: KF3CT Assay for Intercellular Adhesion Molecule 1 (ICAM1) Biomarker Activity (AID 2283067); details: primary human keratinocytes with fibroblasts; actives raise or lower the signal
Outline: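 Human keratinocyte–foreskin fibroblast co-culture was treated for 24 h. Cell-surface ICAM-1 was quantified by ELISA, fitted bidirectionally relative to DMSO. Cytotoxicity was checked in parallel cultures by SRB total-protein staining.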

[8] = read-out: Interferon-gamma inducible Protein 10 (IP10), CXCL10 (gene 3627); assay: BSK_KF3CT_IP10: BioMAP Diversity Plus: KF3CT Assay for Interferon-gamma inducible Protein 10 (IP10) Biomarker Activity (AID 2283068); details: primary human keratinocytes with fibroblasts; actives raise or lower the signal
Outline: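 KF3CT co-culture (keratinocytes + foreskin fibroblasts), 24 h compound, IP-10 by ELISA; bidirectional fit vs DMSO baseline.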

[9] = BSK_KF3CT_SRB: Viability Assessment in the BioMAP Diversity Plus: KF3CT Assay (AID 2283069); details: primary human keratinocytes with fibroblasts;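 note: total protein by sulforhodamine B staining as a cytotoxicity measure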
Outline: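 SRB read-out at 560 nm (0.1% stain, TCA-fixed cells) gauges overt cytotoxicity in a human skin keratinocyte–fibroblast co-culture 24 h post-dosing. Signal change was fitted bidirectionally relative to DMSO control.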

[10] = read-out: Interleukin-1 alpha (IL1a), IL1A (gene 3552); assay: BSK_KF3CT_IL1a: BioMAP Diversity Plus: KF3CT Assay for Interleukin-1 alpha (IL1a) Biomarker Activity (AID 2283070); details: primary human keratinocytes with fibroblasts; actives raise or lower the signal
Outline: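 Primary skin co-culture (keratinocytes, foreskin fibroblasts), 24 h exposure; ELISA for IL-1a; bidirectional curve fit vs DMSO.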

[11] = read-out: TIMP metallopeptidase inhibitor 2 (TIMP2), TIMP2 (gene 7077); assay: BSK_KF3CT_TIMP2: BioMAP Diversity Plus: KF3CT Assay for TIMP metallopeptidase inhibitor 2 (TIMP2) Biomarker Activity (AID 2283071); details: primary human keratinocytes with fibroblasts; actives raise or lower the signal
Outline: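 ELISA readout of TIMP-2 in keratinocyte plus foreskin fibroblast co-cultures (human skin primary cells), 24 h post-dose. Gain or loss of signal fitted relative to DMSO.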

[12] = read-out: Transforming growth factor beta 1 (TGFb1), TGFB1 (gene 7040); assay: BSK_KF3CT_TGFb1: BioMAP Diversity Plus: KF3CT Assay for Transforming growth factor beta 1 (TGFb1) Biomarker Activity (AID 2283072); details: primary human keratinocytes with fibroblasts; actives raise or lower the signal
Outline: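 Read-out: ELISA for TGF-b1 in keratinocyte/foreskin fibroblast human skin co-culture, 24 h after dosing; bidirectional curve fit vs DMSO baseline; gain or loss of signal scored.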

[13] = read-out: C-C motif chemokine 2 (Homo sapiens) (UniProt P13500); assay: BSK_KF3CT_MCP1: BioMAP Diversity Plus: KF3CT Assay for Monocyte Chemoattractant Protein 1 (MCP1/CCL2) Biomarker Activity (AID 2283073); details: primary human keratinocytes with fibroblasts; actives raise or lower the signal
Outline: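 Human keratinocyte–foreskin fibroblast co-culture; MCP-1 measured by ELISA 24 h after dosing. Bidirectional fit vs DMSO; cytotoxicity tracked by SRB total protein in parallel cultures.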

[14] = read-out: Matrix Metallopeptidase 9 (MMP9), MMP9 (gene 4318); assay: BSK_KF3CT_MMP9: BioMAP Diversity Plus: KF3CT Assay for Matrix Metallopeptidase 9 (MMP9) Biomarker Activity (AID 2283074); details: primary human keratinocytes with fibroblasts; actives raise or lower the signal;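 for AC50: MMP9 protein level quantified by ELISA in the co-culture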
Outline: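 ELISA read-out of MMP-9 at 24 h post-dosing in a co-culture of human skin keratinocytes and foreskin fibroblasts. Gain or loss of signal was fitted in both directions against DMSO.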

[15] = read-out: urokinase plasminogen activator (uPA), PLAU (gene 5328); assay: BSK_KF3CT_uPA: BioMAP Diversity Plus: KF3CT Assay for urokinase plasminogen activator (uPA) Biomarker Activity (AID 2283075); details: primary human keratinocytes with fibroblasts; actives raise or lower the signal
Outline: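 Skin co-culture (keratinocytes + foreskin fibroblasts), human primary; 24 h post-dose; uPA by ELISA; gain/loss fit vs DMSO baseline.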

CD40, CD40 (gene 958) = assay: BSK_LPS_CD40: BioMAP Diversity Plus: LPS Assay for CD40 Biomarker Activity (AID 2283076); details: primary human HUVEC with PBMC; actives raise or lower the signal
Outline: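 HUVEC plus PBMC co-culture stimulated with LPS; CD40 quantified by ELISA 24 h after compound dosing. Fitting was bidirectional relative to DMSO. SRB staining of parallel cultures flagged overt cytotoxicity.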

[16] = BSK_LPS_SRB: Viability Assessment in the BioMAP Diversity Plus: LPS Assay (AID 2283079); details: primary human HUVEC with PBMC;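 note: total protein by sulforhodamine B absorbance as a cytotoxicity measure; measured one day after compound addition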
Outline: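 Co-culture of human umbilical vein endothelial cells and PBMC, read 24 h after dosing. Total protein by 0.1% SRB staining after 10% TCA fixation, absorbance at 560 nm; bidirectional fit against DMSO.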

Measured: AC50

COC(=O)c1ccc(C(=O)OC)cc1
inactive: all assays above

CCCO[Si](OCCC)(OCCC)OCCC
not listed: [12]
inactive: all other assays above

O=S1(=O)CC(Cl)(Cl)C(Cl)(Cl)C1
active: [1] 0.71 µM | [2] 0.845 µM | [3] 0.839 µM | [4] 0.865 µM | [5] 0.613 µM | [6] 0.865 µM | [7] 1.4 µM | [8] 2.65 µM | [9] 1.36 µM | [10] 1.52 µM | [11] 1.36 µM | [12] 1.11 µM | [13] 1.38 µM | [14] 1.74 µM | [15] 2 µM | CD40, CD40 (gene 958) 0.457 µM | [16] 5.01 µM

COc1ccccc1NC(=O)CC(C)=O
inactive: all assays above

C#C[C@]1(O)CC[C@H]2[C@@H]3CCc4cc(O)ccc4[C@H]3CC[C@@]21C
active: [16] 9.58 µM
inactive: all other assays above
